The subject of this assay is HepG2. Briefly: GSK_TCMDC: Percent inhibition of human HepG2 cell line. Test compounds present at 10uM. The class given is functional.
For orientation: Inhibition means the percentage by which the read-out fell short of the control. A higher Inhibition goes with a strong effect. On to `COc1cc(CNC[C@@H](O)[C@H](Cc2ccccc2)NC(=O)c2cc(C3CCCC3)cc(N3CCCS3(=O)=O)c2)cc(OC)c1.Cl`, for which the Inhibition was 31%.
To `CC(C)(C)c1cc(Cn2ccnc2)cc(C(C)(C)C)c1O` belongs 4%.
To `NC1=NC2(CCCCC2)N(OCCCCCCc2ccccc2)C(N)=N1` belongs 73%; to `CC(C)CC1c2[nH]c3ccccc3c2CCN1C(=O)CCc1ccccc1` (centres undefined), 0%.
The figure for `Cc1ccc(N2C(N)=NC(N)=NC2c2ccccc2)cc1.Cl` (centres undefined) is 11%; for `Cc1ccccc1C1CCN(C2CCC(NC(=O)/C=C/c3ccc4c(c3)OC(F)(F)O4)CC2)CC1` (centres undefined) it is 75%.
Consider `Cc1nc2sccn2c1C(=O)NCCc1ccccc1Cl`, for which the Inhibition stood at 6%.
The figure for `CC(C)(C)c1ccc(CN2CCC(CNC(=O)c3cc(-c4cccc(Cl)c4)cs3)C2)cc1.O=C(O)C(F)(F)F` (centres undefined) is 44%.
To `O=C(c1cnn(-c2ccccc2)c1C(F)(F)F)N1CCN(c2ccnc3cc(Cl)ccc23)CC1` belongs 34%; to `O=C(O)C(F)(F)F.O=S(=O)(NCCN1CCCC1)c1ccc(-c2ccc(CNCc3ccccc3)cc2)cc1F`, 35%; to `COc1ccc(-c2nonc2NC(=O)c2ccc(OC(C)C)cc2)cc1OC`, 11%.
For `O=C(O)C(F)(F)F.c1ccc(-c2ccc(CNCc3ccc(-c4cccc(-c5nc6ccccc6[nH]5)c4)cc3)s2)nc1`, the Inhibition was determined as 48%.
Consider `Cc1cccc2nc(-c3cccc(-c4ccc(NC(=O)COC(C)C)cc4)c3)[nH]c12`, for which the Inhibition is 0%.
To `CC(=O)N[C@H](C(=O)Nc1ccc(-c2ccc(-c3nc4cc(C(F)(F)F)ccc4[nH]3)s2)cc1)C(C)C` belongs 42%.

For the origin of these results see ChEMBL document CHEMBL1157539, “Thousands of chemical starting points for antimalarial lead identification” (Nature, 2010).
